PubChem BioAssay (NCI)
The panel holds about 83,000 compounds, 20% with a hit somewhere; the sample as a whole holds those more often.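 Single-concentration screen, 48 h exposure, 96-well plates. Endpoint: percent growth. Below 10 = active.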 Values without a mark were called inactive. Active and inactive are the calls of the source.

Columns and labels:
Experiment in all cases: NCI-60 one-dose screen, 48 h (100 = growth as untreated, 0 = no growth, -100 = all killed)
[1] = tested on: DU-145 prostate; conditions: 10 µM unless noted
[2] = tested on: K-562 leukemia; conditions: 10 µM unless noted
[3] = tested on: MALME-3M melanoma; conditions: 10 µM unless noted
[4] = tested on: MDA-MB-231 breast; conditions: 10 µM unless noted
[5] = tested on: RXF 393 renal; conditions: 10 µM unless noted
[6] = tested on: SF-268 CNS; conditions: 10 µM unless noted
[7] = tested on: SF-295 CNS; conditions: 10 µM unless noted
[8] = tested on: SF-539 CNS; conditions: 10 µM unless noted
[9] = tested on: UACC-257 melanoma; conditions: 10 µM
[10] = tested on: M14 melanoma; conditions: 10 µM unless noted
[11] = tested on: HCT-15 colon; conditions: 10 µM unless noted
[12] = tested on: HT29 colon; conditions: 10 µM unless noted
[13] = tested on: SNB-75 CNS; conditions: 10 µM unless noted
[14] = tested on: SNB-19 CNS; conditions: 10 µM unless noted
[15] = tested on: U251 CNS; conditions: 10 µM unless noted
[16] = tested on: PC-3 prostate; conditions: 10 µM unless noted
[17] = tested on: SK-MEL-5 melanoma; conditions: 10 µM unless noted
[18] = tested on: UACC-62 melanoma; conditions: 10 µM unless noted
[19] = tested on: LOX IMVI melanoma; conditions: 10 µM unless noted
[20] = tested on: SK-MEL-28 melanoma; conditions: 10 µM unless noted

Structure (SMILES)	growth [1]	growth [2]	growth [3]	growth [4]	growth [5]	growth [6]	growth [7]	growth [8]	growth [9]	growth [10]	growth [11]	growth [12]	growth [13]	growth [14]	growth [15]	growth [16]	growth [17]	growth [18]	growth [19]	growth [20]
CCN1C(=O)N(CC)C2SC(N/N=C/c3cccs3)=NC21 (stereo not given)	14.6%	11.5%	66.4%	24.5%	72.5%	35.7%	17.1%	-9.73% (active)	54.2%	6.49% (active)	14.8%	1.59% (active)	50.6%	25.9%	10.2%	28.4%	-5.21% (active)	36.7%	8.77% (active)	54.2%
O=S(=O)(Nc1ccc(I)c(Cl)c1)c1ccc(-c2cnc(C3CC3)o2)cc1	19.5%	9.83% (active)	49.4%	44.8%	2.46% (active)	59.4%	12.2%	10.9%	69.9%	20.9%	27.8%	8.12% (active)	-13% (active)	42.7%	31%	20.4%	16.8%	31.2%	36.1%	59.7%
COC(=O)c1c(C(=O)OC)c2n(CC(=O)Nc3cccc4cccnc34)c3ccccc3n2c1C(=O)c1ccc(C)cc1	105%	91.2%	97.7%	88.4%	97.8%	97.2%	95.1%	106%	104%	99.9%	97.6%	102%	101%	91.1%	97.7%	82.5%	96.4%	84.6%	98.9%	110%
COC[C@]12CC[C@@H](C)[C@H](C)[C@H]1C1=CC[C@@H]3[C@@]4(C)CCCNC(C)(C)[C@@H]4CC[C@@]3(C)[C@]1(C)CC2	12.8%	0.992% (active)	-36.7% (active)	51.2%	56.2%	70.2%	-74.2% (active)	26.3%	20.3%	-48.3% (active)	8.12% (active)	0.874% (active)	105%	47.8%	-34.8% (active)	18.4%	35.6%	17.2%	-87.8% (active)	-59.6% (active)
Fc1ccccc1/C=C(/C1=NCCN1)n1cnc2ccccc21	97.2%	94.1%	91%	93.4%	84.1%	90.9%	100%	95.6%	96.9%	95.1%	93%	112%	92.2%	97.6%	101%	95.7%	106%	94.9%	90.3%	95.3%
O=C1Nc2cc(OC(F)(F)F)ccc2Oc2ccc(-c3ccnc(N4CC[C@H](O)C4)c3)cc21	-39.1% (active)	5.41% (active)	39.4%	17.2%	-10% (active)	19.1%	3.93% (active)	-28.7% (active)	72%	-1.7% (active)	-30.6% (active)	-58.7% (active)	-6% (active)	35.9%	4.76% (active)	15%	-58.4% (active)	28.8%	3.23% (active)	24.6%
C#CCOc1ccc(/C=N/Nc2nc(-c3cc(Cl)ccc3Cl)cs2)cc1	102%	78.7%	99.3%	84.7%	111%	95.7%	89.7%	102%	103%	94.8%	81.7%	110%	77.3%	104%	98.6%	87.1%	97.8%	80.3%	97.7%	110%
O=C(NNc1nc2cc(F)c(F)cc2n2cccc12)c1ncccn1	26.8%	20.8%	32.7%	42.1%	48.8%	17.3%	14.7%	10.9%	14.5%	1.46% (active)	28.8%	34.3%	-1.51% (active)	25.8%	18.3%	32.4%	-70.7% (active)	18.3%	16.1%	25.7%
COc1cc(C(=O)c2cc(C(C)=O)c3c4ccccc4ccn23)cc(OC)c1OC	94.4%	23.9%	64.6%	54.7%	49.2%	74.3%	55.2%	75.3%	75.8%	58.6%	28.5%	39.6%	45.3%	64.3%	73.6%	48.1%	22.9%	38%	58.4%	80.9%
COc1ccc2c(ccn2C(=O)N2c3ccccc3Sc3ccccc32)c1	28.2%	18.7%	51.3%	64.5%	12%	63%	16.5%	11.6%	70.3%	21.8%	32.7%	-12.6% (active)	-3.95% (active)	30.8%	27%	35.2%	24.5%	33.3%	46.5%	66.4%
O=C1/C(=C/c2ccccc2[N+](=O)[O-])Oc2ccc(O)cc21	29.8%	4.21% (active)	47.8%	30.2%	12.3%	78.5%	88.9%	15.2%	60.3%	54.9%	-31.4% (active)	-23.7% (active)	54.2%	79.3%	56.9%	57.1%	90.8%	37.1%	-46.2% (active)	43.3%
CN1C(=O)/C(=C/C=C/c2ccco2)SC1=S	101%	77.7%	36%	86.8%	-20.9% (active)	91.2%	101%	84.7%	88.1%	45%	63.5%	90.9%	92.6%	88.5%	66.8%	80%	40%	77.2%	75.5%	83.9%
COc1ccc(OC)c(NC2=C(Cl)C(=O)C(C)=C(C)C2=O)c1	104%	55.8%	98.7%	76.6%	107%	93.9%	100%	99%	86.8%	97.8%	94.7%	105%	71.7%	95.3%	94.1%	77.6%	89.6%	93.8%	89.1%	108%
CCc1ccc(NC(=O)N[C@@H](Cc2cccc(C)c2)C(=O)N[C@@H]2C(=O)N3CCC[C@H]3C(=O)N3CCCC[C@H]3C(=O)N[C@@H](CO)C(=O)N3C[C@H](C)C[C@H]3C(=O)O[C@H]2C)c(F)c1	25.3%	27%	37.3%	33.9%	-9.15% (active)	30.1%	12.8%	37.5%	15%	23.7%	15.5%	33.5%	20.4%	28.3%	31.7%	17.8%	-29.3% (active)	25.9%	32.8%	38.1%
